Reference: PubChem BioAssay AID1159580 (chemical genetic matrix, 2015)
About 2,000 (36%) of roughly 5,500 compounds were called active. Roughly 18% stayed inconclusive and do not appear here. The list shows a part of the results. Values without a mark were called inactive. No stated cut-off is given here; in the data, active means normalized growth mostly below about 0.91 (no sharp cut-off); inconclusive means no clear call, values can overlap the other calls; inactive means mostly above about 0.92.

Experiment: chemical genetic growth profiling, strain panel (AID 1159580);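 further: tested at 20 µM; growth read once vehicle control cultures reached saturation at 30 °C; 1 = growth at the plate median or of vehicle wells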
Conditions: growth OD
[1] = S. cerevisiae deletion strains, locus YDL101C, strain DUN1, stronger effect = lower value
[2] = S. cerevisiae deletion strains, locus YHR030C, strain SLT2, stronger effect = lower value
[3] = S. cerevisiae deletion strains, locus YMR307W, strain GAS1, stronger effect = lower value
[4] = S. cerevisiae deletion strains, locus YNL322C, strain KRE1, stronger effect = lower value
[5] = S. cerevisiae deletion strains, locus YPL055C, strain LGE1, stronger effect = lower value
[6] = S. cerevisiae deletion strains, locus YPL241C, strain CIN2, stronger effect = lower value

## Cc1ccc(C)c(CSc2nc(C3CCCCC3)c(C#N)c(=O)[nH]2)c1
S. cerevisiae deletion strains, locus YAR019C, strain CDC15, stronger effect = lower value
  normalized growth: 0.979
S. cerevisiae deletion strains, locus YBL105C, strain PKC1, stronger effect = lower value
  normalized growth: 0.975
S. cerevisiae deletion strains, locus YBR135W, strain CKS1, stronger effect = lower value
  normalized growth: 0.964
S. cerevisiae deletion strains, locus YBR136W, strain MEC1, stronger effect = lower value
  normalized growth: 0.98
S. cerevisiae deletion strains, locus YBR160W, strain CDC28, stronger effect = lower value
  normalized growth: 0.98
S. cerevisiae deletion strains, locus YDL017W, strain CDC7, stronger effect = lower value
  normalized growth: 0.981
S. cerevisiae deletion strains, locus YDL028C, strain MPS1, stronger effect = lower value
  normalized growth: 0.985
[1]
  normalized growth: 0.983
S. cerevisiae deletion strains, locus YDL108W, strain KIN28, stronger effect = lower value
  normalized growth: 0.985
S. cerevisiae deletion strains, locus YDL132W, strain cdc53, stronger effect = lower value
  normalized growth: 0.973
S. cerevisiae deletion strains, locus YDL214C, strain PRR2, stronger effect = lower value
  normalized growth: 1
S. cerevisiae deletion strains, locus YDR052C, strain DBF4, stronger effect = lower value
  normalized growth: 0.968
S. cerevisiae deletion strains, locus YDR054C, strain cdc34, stronger effect = lower value
  normalized growth: 0.983
S. cerevisiae deletion strains, locus YDR226W, strain ADK1, stronger effect = lower value
  normalized growth: 0.984
S. cerevisiae deletion strains, locus YDR477W, strain SNF1, stronger effect = lower value
  normalized growth: 1
S. cerevisiae deletion strains, locus YER123W, strain YCK3, stronger effect = lower value
  normalized growth: 1.01
S. cerevisiae deletion strains, locus YER133W, strain GLC7, stronger effect = lower value
  normalized growth: 1.01
S. cerevisiae deletion strains, locus YFL009W, strain cdc4, stronger effect = lower value
  normalized growth: 0.981
S. cerevisiae deletion strains, locus YFL029C, strain CAK1, stronger effect = lower value
  normalized growth: 0.983
S. cerevisiae deletion strains, locus YFR003C, strain YPI1, stronger effect = lower value
  normalized growth: 0.98
S. cerevisiae deletion strains, locus YFR019W, strain FAB1, stronger effect = lower value
  normalized growth: 0.992
S. cerevisiae deletion strains, locus YFR028C, strain CDC14, stronger effect = lower value
  normalized growth: 0.975
S. cerevisiae deletion strains, locus YGR040W, strain KSS1, stronger effect = lower value
  normalized growth: 1.02
S. cerevisiae deletion strains, locus YGR052W, strain FMP48, stronger effect = lower value
  normalized growth: 1.11
S. cerevisiae deletion strains, locus YGR092W, strain DBF2, stronger effect = lower value
  normalized growth: 0.987
[2]
  normalized growth: 1.18 [resistant] (active)
S. cerevisiae deletion strains, locus YHR079C, strain IRE1, stronger effect = lower value
  normalized growth: 1.12
S. cerevisiae deletion strains, locus YHR082C, strain KSP1, stronger effect = lower value
  normalized growth: 1.14
S. cerevisiae deletion strains, locus YHR205W, strain SCH9, stronger effect = lower value
  normalized growth: 0.988
S. cerevisiae deletion strains, locus YIL147C, strain SLN1, stronger effect = lower value
  normalized growth: 0.971
S. cerevisiae deletion strains, locus YJL095W, strain BCK1, stronger effect = lower value
  normalized growth: 1.12
S. cerevisiae deletion strains, locus YJL128C, strain PBS2, stronger effect = lower value
  normalized growth: 0.981
S. cerevisiae deletion strains, locus YJL157C, strain FAR1, stronger effect = lower value
  normalized growth: 1
S. cerevisiae deletion strains, locus YJR016C, strain ILV3, stronger effect = lower value
  normalized growth: 0.989
S. cerevisiae deletion strains, locus YJR066W, strain TOR1 (second series), stronger effect = lower value
  normalized growth: 0.99
S. cerevisiae deletion strains, locus YJR066W, strain TOR1, stronger effect = lower value
  normalized growth: 1.17
S. cerevisiae deletion strains, locus YKL048C, strain ELM1, stronger effect = lower value
  normalized growth: 0.98
S. cerevisiae deletion strains, locus YKL067W, strain YNK1, stronger effect = lower value
  normalized growth: 0.98
S. cerevisiae deletion strains, locus YKL101W, strain HSL1, stronger effect = lower value
  normalized growth: 0.992
S. cerevisiae deletion strains, locus YKL193C, strain SDS22, stronger effect = lower value
  normalized growth: 0.97
S. cerevisiae deletion strains, locus YKL203C, strain TOR2, stronger effect = lower value
  normalized growth: 1.09
S. cerevisiae deletion strains, locus YLR113W, strain HOG1, stronger effect = lower value
  normalized growth: 1.06
S. cerevisiae deletion strains, locus YLR133W, strain CKI1, stronger effect = lower value
  normalized growth: 0.984
S. cerevisiae deletion strains, locus YLR403W, strain SFP1, stronger effect = lower value
  normalized growth: 0.999
S. cerevisiae deletion strains, locus YML070W, strain DAK1, stronger effect = lower value
  normalized growth: 1
S. cerevisiae deletion strains, locus YMR001C, strain CDC5, stronger effect = lower value
  normalized growth: 0.971
S. cerevisiae deletion strains, locus YMR205C, strain PFK2 (second series), stronger effect = lower value
  normalized growth: 0.99
S. cerevisiae deletion strains, locus YMR277W, strain FCP1, stronger effect = lower value
  normalized growth: 0.978
S. cerevisiae deletion strains, locus YNL006W, strain LST8, stronger effect = lower value
  normalized growth: 0.978
S. cerevisiae deletion strains, locus YNL020C, strain ARK1, stronger effect = lower value
  normalized growth: 0.982
S. cerevisiae deletion strains, locus YNL161W, strain CBK1, stronger effect = lower value
  normalized growth: 0.984
S. cerevisiae deletion strains, locus YNL183C, strain NPR1, stronger effect = lower value
  normalized growth: 1.11
S. cerevisiae deletion strains, locus YNL207W, strain RIO2, stronger effect = lower value
  normalized growth: 0.995
S. cerevisiae deletion strains, locus YNL222W, strain SSU72, stronger effect = lower value
  normalized growth: 0.972
S. cerevisiae deletion strains, locus YNL307C, strain MCK1 (second series), stronger effect = lower value
  normalized growth: 0.996
S. cerevisiae deletion strains, locus YOL078W, strain AVO1, stronger effect = lower value
  normalized growth: 0.982
S. cerevisiae deletion strains, locus YOL136C, strain PFK27, stronger effect = lower value
  normalized growth: 1.01
S. cerevisiae deletion strains, locus YOR061W, strain CKA2, stronger effect = lower value
  normalized growth: 0.996
S. cerevisiae deletion strains, locus YOR119C, strain RIO1, stronger effect = lower value
  normalized growth: 1.04
S. cerevisiae deletion strains, locus YOR231W, strain MKK1, stronger effect = lower value
  normalized growth: 1.1
S. cerevisiae deletion strains, locus YOR329C, strain SCD5, stronger effect = lower value
  normalized growth: 0.985
S. cerevisiae deletion strains, locus YPL031C, strain PHO85, stronger effect = lower value
  normalized growth: 1.01
S. cerevisiae deletion strains, locus YPL153C, strain RAD53, stronger effect = lower value
  normalized growth: 1.01
S. cerevisiae deletion strains, locus YPL204W, strain HRR25, stronger effect = lower value
  normalized growth: 1
S. cerevisiae deletion strains, locus YPL209C, strain IPL1, stronger effect = lower value
  normalized growth: 0.988
S. cerevisiae deletion strains, locus YPL256C, strain CLN2, stronger effect = lower value
  normalized growth: 1.12
S. cerevisiae deletion strains, locus YPR025C, strain CCL1, stronger effect = lower value
  normalized growth: 0.973
S. cerevisiae deletion strains, locus YPR106W, strain ISR1, stronger effect = lower value
  normalized growth: 0.987
S. cerevisiae deletion strains, locus YPR111W, strain DBF20, stronger effect = lower value
  normalized growth: 0.977
S. cerevisiae deletion strains, strain NNK1, stronger effect = lower value
  normalized growth: 0.994
S. cerevisiae deletion strains, strain TSCII, stronger effect = lower value
  normalized growth: 0.981

## NCc1cc(=O)[nH]o1
S. cerevisiae deletion strains, locus YAL040C, strain CLN3, stronger effect = lower value
  normalized growth: 1.05
S. cerevisiae deletion strains, locus YCL061C, strain MRC1 (second series), stronger effect = lower value
  normalized growth: 1
S. cerevisiae deletion strains, locus YDR363W, strain ESC2, stronger effect = lower value
  normalized growth: 1.01
S. cerevisiae deletion strains, locus YER002W, strain NOP16, stronger effect = lower value
  normalized growth: 1.02
[3]
  normalized growth: 1
S. cerevisiae deletion strains, locus YNL175C, strain NOP13, stronger effect = lower value
  normalized growth: 1
S. cerevisiae deletion strains, locus YNL197C, strain WHI3, stronger effect = lower value
  normalized growth: 1.02
S. cerevisiae deletion strains, locus YNL224C, strain SQS1, stronger effect = lower value
  normalized growth: 1.01
[4]
  normalized growth: 1.01
S. cerevisiae deletion strains, locus YOR083W, strain WHI5 (second series), stronger effect = lower value
  normalized growth: 1
[5]
  normalized growth: 1.01
[6]
  normalized growth: 0.989

## O=C(COc1ccc2c(c1)OCO2)N1CCN(c2ncc(C(F)(F)F)cc2Cl)CC1
S. cerevisiae deletion strains, locus YAL013W, strain DEP1, stronger effect = lower value
  normalized growth: 0.993
S. cerevisiae deletion strains, locus YBR229C, strain ROT2, stronger effect = lower value
  normalized growth: 1
S. cerevisiae deletion strains, locus YCL061C, strain MRC1, stronger effect = lower value
  normalized growth: 0.983
[1]
  normalized growth: 1.03
S. cerevisiae deletion strains, locus YDR150W, strain NUM1, stronger effect = lower value
  normalized growth: 0.997
S. cerevisiae deletion strains, locus YEL061C, strain CIN8, stronger effect = lower value
  normalized growth: 0.948
S. cerevisiae deletion strains, locus YGR078C, strain PAC10, stronger effect = lower value
  normalized growth: 0.996
[2]
  normalized growth: 0.55 (active)
S. cerevisiae deletion strains, locus YHR087W, strain rtc3, stronger effect = lower value
  normalized growth: 0.977
S. cerevisiae deletion strains, locus YJL187C, strain SWE1, stronger effect = lower value
  normalized growth: 1
S. cerevisiae deletion strains, locus YJR043C, strain POL32, stronger effect = lower value
  normalized growth: 1.03
S. cerevisiae deletion strains, locus YJR075W, strain HOC1, stronger effect = lower value
  normalized growth: 0.984
S. cerevisiae deletion strains, locus YKL190W, strain CNB1, stronger effect = lower value
  normalized growth: 0.963
S. cerevisiae deletion strains, locus YLR039C, strain RIC1, stronger effect = lower value
  normalized growth: 0.876
S. cerevisiae deletion strains, locus YLR058C, strain SHM2 (second series), stronger effect = lower value
  normalized growth: 0.998
S. cerevisiae deletion strains, locus YLR085C, strain ARP6, stronger effect = lower value
  normalized growth: 0.7 (active)
S. cerevisiae deletion strains, locus YLR262C, strain YPT6, stronger effect = lower value
  normalized growth: 0.885
S. cerevisiae deletion strains, locus YML094W, strain GIM5, stronger effect = lower value
  normalized growth: 0.964
S. cerevisiae deletion strains, locus YMR219W, strain ESC1, stronger effect = lower value
  normalized growth: 0.994
S. cerevisiae deletion strains, locus YMR263W, strain SAP30, stronger effect = lower value
  normalized growth: 1.01
[3]
  normalized growth: 0.791
S. cerevisiae deletion strains, locus YNL153C, strain GIM3, stronger effect = lower value
  normalized growth: 0.978
S. cerevisiae deletion strains, locus YNL298W, strain CLA4 (second series), stronger effect = lower value
  normalized growth: 0.944
[4]
  normalized growth: 0.987
S. cerevisiae deletion strains, locus YNR030W, strain Alg12, stronger effect = lower value
  normalized growth: 0.92
S. cerevisiae deletion strains, locus YOL006C, strain TOP1, stronger effect = lower value
  normalized growth: 0.999
[5]
  normalized growth: 1.03
[6]
  normalized growth: 1.06
S. cerevisiae deletion strains, locus YPR135W, strain CTF4, stronger effect = lower value
  normalized growth: 0.802
S. cerevisiae strains, strain wild type, stronger effect = lower value
  normalized growth: 0.985
